Assay outcomes (PubChem)
Rows were chosen to be rich in hits. Some 16% of all compounds tested hit in one or more screens of this group.
TDP1 block: qHTS Assay for Inhibitors of Tyrosyl-DNA Phosphodiesterase (TDP1); Tyrosyl-DNA phosphodiesterase 1 (Homo sapiens), Q9NUW8; recombinant TDP1, AlphaScreen DNA substrate cleavage; Potency, µM (top dose mostly 130 µM), usual class: inhibitors; 0.28% of 350,000 active; AID 485290, 2010; further: nearly all actives have a fitted effect of over 40% in size
Target sequence (Q9NUW8 whole entry, looked up): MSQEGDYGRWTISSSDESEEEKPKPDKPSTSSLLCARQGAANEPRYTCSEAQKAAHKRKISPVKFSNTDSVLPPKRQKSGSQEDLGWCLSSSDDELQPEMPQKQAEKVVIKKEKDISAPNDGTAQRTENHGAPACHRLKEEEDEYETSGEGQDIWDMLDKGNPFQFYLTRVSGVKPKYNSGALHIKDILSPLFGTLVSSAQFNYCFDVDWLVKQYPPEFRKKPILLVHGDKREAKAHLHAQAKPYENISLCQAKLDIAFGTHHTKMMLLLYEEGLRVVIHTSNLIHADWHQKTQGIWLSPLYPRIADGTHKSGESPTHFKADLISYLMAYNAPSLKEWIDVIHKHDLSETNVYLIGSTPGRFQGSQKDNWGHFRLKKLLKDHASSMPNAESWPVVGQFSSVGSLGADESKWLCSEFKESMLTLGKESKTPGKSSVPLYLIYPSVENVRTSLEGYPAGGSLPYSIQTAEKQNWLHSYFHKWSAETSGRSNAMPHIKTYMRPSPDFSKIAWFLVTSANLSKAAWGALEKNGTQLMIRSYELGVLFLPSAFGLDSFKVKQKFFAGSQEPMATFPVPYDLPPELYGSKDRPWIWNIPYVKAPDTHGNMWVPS
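AlphaScreen read-out: signal falls as enzyme removes the 3' tyrosine-FITC from a 5'-biotinylated DNA oligo (15 nM, 5 min, RT). Enzyme was E. coli-made recombinant Tdp1 at 1 nM, exposed to compound for 15 min beforehand; beads 10 ug/ml, 10 min.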
uPA surface inh: qHTS for Inhibitors of Cell Surface uPA Generation; cell surface uPA generation assay, qHTS; Potency, µM (titrated, usually from 38.3 µM), hits mostly inhibitors; 0.31% of 330,000 active; AID 540303, 2011; active means well fitted inhibition curve with a large enough effect; inconclusive means small, poorly fitted or top-dose-only effect; inactive means no such curve, though single readings can be large or run the other way; tested in mouse RAW 264.7 cells; further: nearly all actives have a fitted effect of over 55% in size
TDP1 cell CPT: qHTS for Inhibitors of human tyrosyl-DNA phosphodiesterase 1 (TDP1): qHTS in cells in presence of CPT. chicken DT40 Tdp1-/-;hTDP1 cells + 20 nM CPT, ATP luminescence, 48 h. AID 686979, 2013. 12% of 420,000 active. Potency, µM (top dose mostly 46.2 µM), actives largely listed as inhibitors; further: nearly all actives have a fitted effect of over 55% in size
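Chicken DT40 Tdp1-/- cells complemented with human TDP1, 400 cells/well, exposed to compounds plus 20 nM camptothecin for at least 48 h at 37 C; viability read as ATP content by CellTiter-Glo luminescence.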
miR-21 act: qHTS Assay for Modulators of miRNAs and/orActivators of miR-21. HeLa miR-21 FLuc reporter, luciferase, 48 h. Potency, µM (doses to about 38.3 µM), hits mostly activators. 340,000 tested, under 10 active;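 further: miR-21 action dims this reporter so a rising signal means less miR-21 action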
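Compounds were titrated across several concentrations (up to approximately 40 uM) and incubated 48 hours with HeLa miR-21-FLuc reporter cells (miR-21 target sequence downstream of FLuc, endogenous miR-21). Readout was firefly luciferase luminescence after lytic detection reagent.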
DT40 TDP1 no CPT: qHTS for Inhibitors of human tyrosyl-DNA phosphodiesterase 1 (TDP1): qHTS in cells in absence of CPT; AID 686978, 2013; 15% of 420,000 active; Potency, µM (doses to about 46.2 µM), hits mostly inhibitors; DT40 Tdp1-/- hTDP1 cells, no CPT, ATP luminescence, 48 h; further: nearly all actives have a fitted effect of over 55% in size
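DT40 Tdp1-/-;hTDP1 cells, no CPT (DMSO vehicle only), 400 cells/well; compounds pin-transferred; ≥48 hr, 37 °C; CellTiter-Glo 30 min RT dark, luminescence read.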
Numbers stand for hits; i = inactive; ? = inconclusive; nt = not tested or not shown; ! = not confirmed by another sample; [ ] = dose if it differs, or a comment. Unless noted, the call rests on the fitted dose curve; in most records, active means well fitted curve in the direction sought with a large enough effect; inconclusive means small, poorly fitted or top-dose-only effect, or another doubt; inactive means no such curve, though single readings can be large; an effect the other way counts as inactive or inconclusive.

SMILES	TDP1 block	uPA surface inh	TDP1 cell CPT	miR-21 act	DT40 TDP1 no CPT
COCCNC(=O)c1cccc(OC2CCN(Cc3ccccc3OCCO)CC2)c1	nt	i	i	i	?
COc1ccc2nc(Nc3nc(C)c(CCC(C)C)c(=O)[nH]3)nc(C)c2c1	i	nt	?	i	18µM
COc1cc(OC)c(NC(=O)Cn2cnc3sc(C)c(S(=O)(=O)N4CCC(C)CC4)c3c2=O)cc1Cl	i	nt	?	i	?
CCOC(=O)c1ccc(N2C(=O)c3n[nH]c(-c4ccco4)c3C2c2ccc(O)c(OCC)c2)cc1 (stereo unspecified)	i	nt	16µM	?	15µM
CC[C@H](C)[C@H]1O[C@]2(CC[C@@H]1C)C[C@@H]1C[C@@H](CC=C(C)[C@@H](O[C@H]3C[C@H](OC)[C@@H](O[C@H]4C[C@H](OC)[C@@H](O)[C@H](C)O4)[C@H](C)O3)[C@@H](C)C=CC=C3CO[C@@H]4[C@H](O)C(C)=C[C@@H](C(=O)O1)[C@]34O)O2	nt	2.5µM	3.7µM	nt	3.7µM
O=C(c1cccs1)N1CCC(c2nc(-c3ccc(S(=O)(=O)N4CCOCC4)cc3)no2)CC1	i	nt	?	i	18.4µM
Cc1ccc(CNC(=O)c2ccc(N3CCC4(CC3)CC(c3cccc(Br)c3)=NO4)c([N+](=O)[O-])c2)cc1	i	i	10.3µM	nt	?
CN1CCN(C(=O)C(=O)Nc2c3c(nn2-c2ccc(Cl)cc2)CSC3)CC1	i	nt	i	i	i
Cc1ccc(S(=O)(=O)N2CCC(=O)N(C(COCc3ccccc3)Cc3ccccc3)CC2)cc1 (stereo unspecified)	i	i	?	i	12µM
CCOC(=O)c1ccc(-n2c(=S)sc3c(=O)[nH]c(C)nc32)cc1	i	nt	?	i	16µM
COc1ccc(C(=O)Nc2cccc(-c3ccc(N4CCOCC4)nn3)c2)cc1OC	nt	i	18µM	nt	9.2µM
CC1(c2nnnn2-c2ccc3c(c2)OCCO3)CCC(=O)N1CC1CCCCC1 (stereo unspecified)	nt	nt	i	nt	?
CC(C)C[C@H](NC(=O)c1nc[nH]c1C(=O)N[C@@H](CC(C)C)C(=O)OC(C)(C)C)C(=O)OC(C)(C)C	i	i	23.1µM	i	?
C=C(C)COc1ccc(-c2n[nH]c(C)c2Oc2ccccc2OC)c(O)c1	i	i	15µM	i	?
COc1ccc(NC(=O)c2ccc(-c3nc(COc4ccccc4)c(C)o3)cc2)cc1	i	nt	i	i	i
COc1ccc(Cl)cc1C(=O)NNC(=O)c1nn(C)c(=O)c2ccccc12	i	i	?	nt	16.4µM
O=C1N/C(=N/N=C/c2ccco2)SC1Cc1ccccc1 (stereo unspecified)	i	i	i	i	?
CCC(=O)Nc1cc(OC)c(NC(=O)c2ccccc2)cc1OC	i	i	i	i	i
Cc1ccc2c(C)c(C(=O)Nc3cccnc3)oc2c1C	nt	i	?	nt	i
COc1ccc(OC)c(-c2cc(C(=O)N/N=C(\C)c3cccnc3)c3ccccc3n2)c1	i	i	15µM	i	?
O=C(Nc1cccc(Oc2ccc(C(=O)O)c(C(=O)O)c2)c1)c1ccc(-c2ccccc2)cc1	45µM	i	i	i	i
CC(C)CC(=O)N1CCN(S(=O)(=O)c2ccc(C3CCCCC3)cc2)CC1	i	i	21µM	nt	12µM
O=C(c1ccc2c(c1)N(Cc1ccccc1F)C(=O)c1ccccc1S2(=O)=O)N1CCCCC1	i	nt	?	i	16µM
Cc1cccc(OCC(=O)Nc2nonc2-c2ccc(Br)cc2)c1C	i	nt	18.4µM	i	?
COc1cc(OC)cc(C(=O)Nc2ccc3c(c2)CCCN3C(=O)c2cccs2)c1	i	i	18µM	i	23µM!
SMILES	TDP1 block	uPA surface inh	TDP1 cell CPT	miR-21 act	DT40 TDP1 no CPT
CC1=C(C(=O)NCc2ccccc2C)C2(CCCCC2)OC1=O	i	nt	i	i	i
c1ccc(-c2cccc(-c3ccccn3)n2)nc1	i	nt	2.1µM	i	3.7µM
O=S(=O)(c1ccc2c(c1)OCCCO2)N1CCNCC1	i	i	i	i	i
N#Cc1nc(N2CCCCC2)nc(N2CCOCC2)n1	i	i	13µM	i	16µM
CCOc1nc(C#N)nc(N2CCOCC2)n1	i	nt	?	nt	11µM
CCOC(=O)OCC1OC(c2ccc(C(C)=O)cc2)C=CC1OC(=O)OCC (stereo unspecified)	i[21 µM]	nt	nt	nt	nt
